# Out of some 3,200 compounds screened, about 300 (9.4%) showed activity. The entries come from a sample that favours actives as a whole. A number with no mark means an inactive call.
# Test system: A673/TR/shEF
# Assay: cell viability (LOESS-normalised, relative to median of negative controls) (log2 ratio); higher = more viable cells (less compound effect), active = hit call of the paper (over 3 MAD below the median)
# Conditions: treatment time: 72 h
# In short: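 For three days, A673/TR/shEF Ewing sarcoma cells in 384-well plates (1,500 per well) were treated with library compounds at two or more concentrations or with DMSO controls, after doxycycline had been added or withheld 24 h beforehand to induce EWS-FLI1 shRNA knockdown. Viability was read by CellTiter-Glo luminescence on an Envision reader. The data were LOESS-corrected per plate, divided by the median of negative controls and log2-transformed.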
# [1] = 0.25 µM, library screen: screen1, EWS-FLI1 expression: high (no doxycycline)
# [2] = 0.25 µM, library screen: screen1, EWS-FLI1 expression: low (doxycycline-induced shRNA knockdown)
# [3] = 2.5 µM, library screen: screen1, EWS-FLI1 expression: high (no doxycycline)
# [4] = 2.5 µM, library screen: screen1, EWS-FLI1 expression: low (doxycycline-induced shRNA knockdown)
# [5] = 0.25 µM, library screen: screen2, EWS-FLI1 expression: high (no doxycycline)
# [6] = 0.25 µM, library screen: screen2, EWS-FLI1 expression: low (doxycycline-induced shRNA knockdown)
# [7] = 2.5 µM, library screen: screen2, EWS-FLI1 expression: high (no doxycycline)
# [8] = 2.5 µM, library screen: screen2, EWS-FLI1 expression: low (doxycycline-induced shRNA knockdown)
structure (smiles),measurement,setting,value
O=S1OCC2C(CO1)C1(Cl)C(Cl)=C(Cl)C2(Cl)C1(Cl)Cl (stereo unspecified),cell viability (log2),[1],0.126
same,cell viability (log2),[2],0.0993
same,cell viability (log2),[3],0.0998
same,cell viability (log2),[4],-2.97
COc1ccc(CCN)cc1O,cell viability (log2),[5],0.19
same,cell viability (log2),[6],0.105
same,cell viability (log2),[7],0.0411
same,cell viability (log2),[8],0.0823
CC1(C)C2C[C@@H](O)[C@]3(C)C(CC[C@@]4(C)[C@H](c5ccoc5)OC(=O)[C@H]5O[C@]543)[C@@]2(C)[C@@H](O)C[C@H]1O (stereo partly specified),cell viability (log2),[1],0.0675
same,cell viability (log2),[2],0.0959
same,cell viability (log2),[3],0.135
same,cell viability (log2),[4],0.0584
C[N+]1(C)[C@H]2CC(OC(=O)C(CO)c3ccccc3)C[C@H]1[C@H]1O[C@H]12 (stereo partly specified),cell viability (log2),[5],0.258
same,cell viability (log2),[6],0.0872
same,cell viability (log2),[7],0.133
same,cell viability (log2),[8],-0.00973
CO[C@H]1[C@H](O)[C@H](O[C@H]2CC[C@@]3(C=O)[C@H](CC[C@@H]4[C@@H]3CC[C@]3(C)[C@@H](C5=CC(=O)OC5)CC[C@]43O)C2)O[C@@H](C)[C@@H]1O,cell viability (log2),[1],-3.17 (active)
same,cell viability (log2),[2],-3.22 (active)
same,cell viability (log2),[3],-3.52 (active)
same,cell viability (log2),[4],-4.22 (active)
CO[C@H]1[C@H](O)[C@H](O[C@H]2CC[C@@]3(C)[C@H](CC[C@@H]4[C@@H]3CC[C@]3(C)[C@@H](C5=CC(=O)OC5)CC[C@]43O)C2)O[C@@H](C)[C@@H]1O,cell viability (log2),[1],0.0843
same,cell viability (log2),[2],0.064
same,cell viability (log2),[3],-4.02 (active)
same,cell viability (log2),[4],-4.27 (active)
C[C@@H]1[C@H](O)[C@@H](C)/C=C/C=C/CC/C=C/C=C/C=C/C=C/C(O[C@H]2O[C@H](C)[C@@H](O)[C@H](N)[C@@H]2O)CC2O[C@](O)(CC(O)C(O)CCC(O)CC(O)CC(O)CC(=O)O[C@H]1C)CC(O)C2C(=O)O (stereo partly specified),cell viability (log2),"0.103 µM, library screen: screen3, EWS-FLI1 expression: high (no doxycycline)",0.0278
same,cell viability (log2),"0.103 µM, library screen: screen3, EWS-FLI1 expression: low (doxycycline-induced shRNA knockdown)",0.00627
same,cell viability (log2),[1],0.0655
same,cell viability (log2),[2],0.0679
same,cell viability (log2),"0.308 µM, library screen: screen3, EWS-FLI1 expression: high (no doxycycline)",0.00683
same,cell viability (log2),"0.308 µM, library screen: screen3, EWS-FLI1 expression: low (doxycycline-induced shRNA knockdown)",0.0137
same,cell viability (log2),"0.926 µM, library screen: screen3, EWS-FLI1 expression: high (no doxycycline)",0.00828
same,cell viability (log2),"0.926 µM, library screen: screen3, EWS-FLI1 expression: low (doxycycline-induced shRNA knockdown)",0.0539
same,cell viability (log2),[3],0.133
same,cell viability (log2),[4],0.104
same,cell viability (log2),"2.8 µM, library screen: screen3, EWS-FLI1 expression: high (no doxycycline)",-0.00919
same,cell viability (log2),"2.8 µM, library screen: screen3, EWS-FLI1 expression: low (doxycycline-induced shRNA knockdown)",0.0174
same,cell viability (log2),"8.3 µM, library screen: screen3, EWS-FLI1 expression: high (no doxycycline)",0.0134
same,cell viability (log2),"8.3 µM, library screen: screen3, EWS-FLI1 expression: low (doxycycline-induced shRNA knockdown)",0.0644
same,cell viability (log2),"25 µM, library screen: screen3, EWS-FLI1 expression: high (no doxycycline)",0.0075
same,cell viability (log2),"25 µM, library screen: screen3, EWS-FLI1 expression: low (doxycycline-induced shRNA knockdown)",0.0194
CN=C1CN(O)C(c2ccccc2)=c2cc(Cl)ccc2=N1,cell viability (log2),[1],0.0853
same,cell viability (log2),[2],0.0654
same,cell viability (log2),[3],0.0997
same,cell viability (log2),[4],0.0898
CCN1C[C@]2(C)CC[C@H](OC)[C@@]34C1[C@]1(OCO[C@@]15C[C@H](OC)[C@H]1C[C@]3(O)[C@@H]5[C@H]1OC)[C@@H](OC(C)=O)[C@H]24,cell viability (log2),[1],0.0895
same,cell viability (log2),[2],0.0208
same,cell viability (log2),[3],0.12
same,cell viability (log2),[4],0.0444
C=CCN1CC[C@]23c4c5ccc(O)c4O[C@@H]2/C(=N/N=C2\CC[C@@]4(O)C6Cc7ccc(O)c8c7[C@@]4(CCN6CC=C)[C@@H]2O8)CC[C@@]3(O)C1C5,cell viability (log2),[5],0.27
same,cell viability (log2),[6],0.119
same,cell viability (log2),[7],0.0736
same,cell viability (log2),[8],0.0511
S=C=NCc1ccccc1,cell viability (log2),[1],0.0421
same,cell viability (log2),[2],0.0817
same,cell viability (log2),[3],0.0546
same,cell viability (log2),[4],0.123
CCOP(=S)(OCC)Oc1ccc2c(C)c(Cl)c(=O)oc2c1,cell viability (log2),[1],-0.0154
same,cell viability (log2),[2],-0.0116
same,cell viability (log2),[3],0.000589
same,cell viability (log2),[4],-0.0198
COc1c2c(cc3c1OCO3)CC[N+](C)=C2,cell viability (log2),[1],0.122
same,cell viability (log2),[2],0.157
same,cell viability (log2),[3],0.0941
same,cell viability (log2),[4],0.18
COc1ccc(C(=O)OC2CCC3(C)C4CCC5[C@]6(O)C[C@H](O)[C@@]7(O)C(CN8CC(C)CCC8[C@@]7(C)O)[C@]6(O)C[C@@]53O[C@]24O)cc1OC (stereo partly specified),cell viability (log2),[1],0.0564
same,cell viability (log2),[2],0.0531
same,cell viability (log2),[3],0.0896
same,cell viability (log2),[4],0.133
S=C=Nc1cccc(C2(N3CCCCC3)CCCCC2)c1,cell viability (log2),[5],0.168
same,cell viability (log2),[6],0.105
same,cell viability (log2),[7],0.16
same,cell viability (log2),[8],0.118
NCCCP(=O)(O)O,cell viability (log2),[5],0.138
same,cell viability (log2),[6],0.0766
same,cell viability (log2),[7],0.114
same,cell viability (log2),[8],0.116
O=C1C=CC(=O)c2c(O)cccc21,cell viability (log2),"0.025 µM, library screen: screen2, EWS-FLI1 expression: high (no doxycycline)",0.123
same,cell viability (log2),"0.025 µM, library screen: screen2, EWS-FLI1 expression: low (doxycycline-induced shRNA knockdown)",0.0947
same,cell viability (log2),[1],0.185
same,cell viability (log2),[2],0.0663
same,cell viability (log2),[5],0.0843
same,cell viability (log2),[6],0.00401
same,cell viability (log2),[3],0.153
same,cell viability (log2),[4],0.0956
same,cell viability (log2),[7],0.273
same,cell viability (log2),[8],0.125
same,cell viability (log2),"25 µM, library screen: screen2, EWS-FLI1 expression: high (no doxycycline)",-0.0924 (active)
same,cell viability (log2),"25 µM, library screen: screen2, EWS-FLI1 expression: low (doxycycline-induced shRNA knockdown)",-0.0926 (active)
CCCCCCC(C)(C)c1ccc([C@H]2C[C@@H](O)CC[C@H]2CCCO)c(O)c1,cell viability (log2),[5],0.0289
same,cell viability (log2),[6],0.103
same,cell viability (log2),[7],0.129
same,cell viability (log2),[8],0.122
CCc1cccc(C)c1N(C(=O)CCl)C(C)COC (stereo unspecified),cell viability (log2),[1],0.0561
same,cell viability (log2),[2],0.0711
same,cell viability (log2),[3],0.0898
same,cell viability (log2),[4],0.0634

# From the supplement of paper PMC6089552
